Screens from PubChem BioAssay.
PLK1 PBD block: qHTS for Inhibitors of PLK1-PDB (polo-like kinase 1 - polo-box domain): Primary Screen; Plk1 PBD binding of FITC phosphopeptide, fluorescence polarization; Potency, µM, usual class: inhibitors; hit rate 2.8% among 360,000; Serine/threonine-protein kinase PLK1 (Homo sapiens), P53350; note: series mostly up to about 57 µM; nearly all actives have a fitted effect of over 65% in size
JMJD2A Tudor inh: qHTS Assay for Inhibitors of JMJD2A-Tudor Domain; AlphaScreen JMJD2A-Tudor / H3K4me3 peptide binding; Potency, µM (highest dose often 114 µM), usual class: inhibitors; hit rate 4.4% among 390,000; AID 504339, 2011; note: nearly all actives have a fitted effect of over 50% in size
HP1b binding inh: HTS for Inhibitors of HP1-beta Chromodomain Interactions with Methylated Histone Tails | Chromobox protein homolog 1 (Homo sapiens), P83916 | AlphaScreen HP1-beta / biotin-H3K9me3 peptide binding | Potency, µM (series often up to 114 µM), hits mostly inhibitors | hit rate 0.56% among 390,000 | AID 540317, 2011; note: nearly all actives have a fitted effect of over 70% in size
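AlphaScreen: HP1-beta (50 nM) preformed 30 min with biotin-H3(1-18)K9me3 peptide (50 nM) in PBS pH 7.4, 0.01% Tween-20. Compound added for 30 min at RT, then streptavidin donor/nickel chelate acceptor beads (10 ug/mL) for 30 min.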
G9a block: qHTS Assay for Inhibitors of Histone Lysine Methyltransferase G9a | G9a H3K9 monomethylation, AlphaScreen, 2 h | Histone-lysine N-methyltransferase EHMT2 (Homo sapiens), Q96KQ7 | Potency, µM (titrated, usually from 102 µM), actives largely listed as inhibitors | hit rate 8.8% among 350,000 | AID 504332, 2011; note: nearly all actives have a fitted effect of over 75% in size
Target sequence (Q96KQ7 913-1193 limits assumed): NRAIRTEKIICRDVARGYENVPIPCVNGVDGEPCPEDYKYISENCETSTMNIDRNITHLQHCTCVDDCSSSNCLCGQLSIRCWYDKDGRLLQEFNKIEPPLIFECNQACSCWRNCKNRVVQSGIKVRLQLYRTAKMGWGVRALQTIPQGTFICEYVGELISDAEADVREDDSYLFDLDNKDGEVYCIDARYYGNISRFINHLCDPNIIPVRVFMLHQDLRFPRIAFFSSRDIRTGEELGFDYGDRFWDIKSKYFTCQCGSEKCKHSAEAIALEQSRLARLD
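Readings reflect AlphaScreen signal from monomethyl-H3K9 antibody detection. HMT at 20 nM; substrate b-H3K9 500 nM; cofactor SAM 20 uM; 2 h RT reaction; compounds tested as titrations in qHTS with 15 min preincubation.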
BAZ2B block: qHTS Assay for Inhibitors of BAZ2B. Potency, µM (doses to about 114 µM), actives largely listed as inhibitors. hit rate 4.4% among 360,000. Bromodomain adjacent to zinc finger domain protein 2B (Homo sapiens), Q9UIF8. AID 504333, 2011. AlphaScreen BAZ2B-H3K14Ac peptide displacement; note: nearly all actives have a fitted effect of over 60% in size
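Inhibition is scored as reduced AlphaScreen emission. The BAZ2B/b-H3(5-23)K14Ac complex (50 nM each) in PBS pH 7.4, 0.01% Tween-20 meets compound (up to 110 uM) for 30 min at RT before bead addition.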
VDR inh: Inhibitors of the vitamin D receptor (VDR): qHTS | Vitamin D3 receptor (Homo sapiens), P11473 | VDR-SRC2-3 peptide fluorescence polarization, 2 h | Potency, µM, usual class: inhibitors | hit rate 0.93% among 400,000
Target sequence (P11473 whole entry, looked up): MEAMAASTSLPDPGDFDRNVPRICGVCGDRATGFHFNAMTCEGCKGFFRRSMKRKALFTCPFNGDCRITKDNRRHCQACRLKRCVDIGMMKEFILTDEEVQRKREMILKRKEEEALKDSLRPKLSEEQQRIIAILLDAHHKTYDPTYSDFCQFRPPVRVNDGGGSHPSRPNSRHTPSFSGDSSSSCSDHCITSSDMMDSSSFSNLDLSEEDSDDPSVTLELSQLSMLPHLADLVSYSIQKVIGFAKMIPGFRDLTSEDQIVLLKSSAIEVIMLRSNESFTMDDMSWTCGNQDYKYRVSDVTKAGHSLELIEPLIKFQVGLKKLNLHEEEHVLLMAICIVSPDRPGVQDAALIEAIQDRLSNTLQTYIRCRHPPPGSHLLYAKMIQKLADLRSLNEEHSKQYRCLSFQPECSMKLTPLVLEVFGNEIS
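Compounds are added to VDR with labelled SRC2-3 coactivator peptide and held 2 h at room temperature. Inhibition of the VDR–peptide interaction is then read as a change in fluorescence polarization.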
A number is an active result; - = inactive; ? = inconclusive; . = no result given; ! = a repeat was not active; [ ] = another dose, or the depositor's remark. Shown are actives, neighbours in structure and some others; about 11% of the full set was active somewhere. Calls come from the whole dose curve; as a rule, active = well fitted curve in the direction sought with a large enough effect; inconclusive = small, poorly fitted or top-dose-only effect, or another doubt; inactive = no such curve, though single readings can be large; an effect the other way counts as inactive or inconclusive.

SMILES	PLK1 PBD block	JMJD2A Tudor inh	HP1b binding inh	G9a block	BAZ2B block	VDR inh
CCOc1ccc(-n2c(SCc3nc(-c4ccc(C)cc4)no3)nnc2-c2ccncc2)cc1	-	-	-	79µM	-	-
c1csc(C2=Nn3c(nnc3-c3ccncc3)SC2)c1	27µM	-	-	-[0.501 µM]	?	-
C[C@@H]1NC(=O)[C@H](CCC(N)=O)NC(=O)c2cc([N+](=O)[O-])cc(I)c2NCC[C@@H](C(N)=O)NC1=O	-	-	-	11.2µM	?	-
CCN1CCN(C(=S)c2ccc(OCC(=O)NCc3ccccc3)cc2)CC1	11µM	-	-	10µM	-	?
COc1ccc(/C=N/NC(=O)c2cc(O)c(O)c(O)c2)cc1Cn1cc([N+](=O)[O-])cn1	?	10µM	?	14µM	10µM	-
COc1ccc(OC)c(N(C)S(=O)(=O)c2ccc3c(c2)N(C(C)=O)CCO3)c1	-	-	-	-	-	-
Cc1c[n+]([O-])n(-c2ccc(C(=O)O)cc2)n1	-	?	-	?	56.2µM	-
Cc1ccc(C(=O)N2CCN(c3cc4c(cc3[N+](=O)[O-])n(C)c(=O)n4C)CC2)cc1	-	-	-	-	50µM	-
CCCC[C@H]1C2=C3[C@@H](CC(C(=O)OC)=C[C@@H](C(=O)OC)[C@H]3C(C)(C)C2=O)n2c(=O)n(C)c(=O)n21	.	-	-	.	.	-
COc1ccc(N=Cc2nc(-c3ccccc3)oc2OC(C)=O)cc1	?	-	-	.	-	28µM
N#Cc1c(NC(=O)c2cc(-n3cnnc3)ccc2Cl)sc2c1CCCC2	-	-	-	11.2µM	-	-
CC1CCCN(C(c2ccccc2)c2sc3ncnn3c2O)C1 (stereo not drawn)	-	-	-	.	-	-
Cc1nc(NC(=O)c2ccc(OCC(C)C)cc2)sc1Cc1ccc2c(c1)OCO2	-	?	-	-	?	-
Cc1ccc(C)c(OCC(=O)Nc2ccccc2N2CCCC2)c1	-	?	-	40µM	?	-
CC(C)c1ccccc1NC(=S)NCCCn1ccnc1	-	-	-	-	-	-
COc1cc(/C=C/C(=O)N2CCCc3ccccc32)cc(OC)c1OC	-	-	-	-	-	-
COC(=O)c1ccc(/C=N/N2CCN(Cc3ccccc3)CC2)cc1	-	-	-	?	-	-
O=C(Nc1ccccc1Sc1ccccc1)c1cnn2c1NC(=C1CC1)C=C2C(F)(F)F	.	.	-	.	.	-
CCN(CC)C(=O)C1CCN(Cc2ccc(OCc3ccccc3)c(OC)c2)CC1	-	11µM	?	50µM	56µM	-
CSc1ccc(CN(C)C(=O)c2cc3ccccc3o2)cc1	-	-	-	-	-	-
O=S(=O)(NCCc1csc2nc(-c3ccc(F)cc3)nn12)c1ccc(Br)cc1	.	-	-	-	-	-
Cc1sc2nc(SCC(=O)Nc3cccc(S(N)(=O)=O)c3)[nH]c(=O)c2c1C	23.8µM	89.1µM	?	.	.	-
O=C1CC(c2ccco2)CC2=C1C(c1ccc(O)cc1)n1nc(C(F)(F)F)nc1N2 (stereo not drawn)	.	56µM	?	.	.	-
NS(=O)(=O)c1ccc(Nc2nc(-c3ccc(O)cc3)cs2)cc1	-	?	-	?	-	-
CCOC(=O)C1CCCN(Cc2cc(=O)oc3cc(C)c(C)cc23)C1 (stereo not drawn)	-	-	-	?	-	-
SMILES	PLK1 PBD block	JMJD2A Tudor inh	HP1b binding inh	G9a block	BAZ2B block	VDR inh
O=C(NCc1ccc(Cl)cc1)c1cnc2sc(N3CCOCC3)nn2c1=O	.	-	-	-	-	-
O=C(NCc1ccccn1)/C(=N/O)c1ccccc1	3.36µM	-[11.4 µM]	-	-	-	-
Cc1cccc(-n2c(N)cc(=O)[nH]c2=S)c1	-	-	-	50µM	-	-
O=S(=O)(Nc1cccc(F)c1)c1ccc(S(=O)(=O)N2CCOCC2)cc1	-	.	.	.	.	.
COC(=O)[C@@H](NC(=O)/C=C/c1ccc(OC)cc1)C(C)C	-	-	-	-	-	-
CC1(C)CC(=O)C2=C(C1)Nc1ncnn1C2c1cccs1 (stereo not drawn)	-	-	-	-	-	-
NC(=S)c1c(Cl)cc(C(F)(F)F)cc1Cl	-	-	-	-	-	-
COc1cccc(/C=N/Nc2ccccc2C(=O)O)c1O	-	-	-	?	-	-
CCN1CCN(c2cc(C)c3cc(NC(=O)c4ccc(Br)o4)ccc3n2)CC1	-	?	-	?	71µM	-
Cc1ccc(S(=O)(=O)Cc2ccc(C(=O)O)o2)cc1	19µM	45µM	-	13µM	50µM	-
C[C@]12CCC3C(CC=C4C[C@@H](O)CC[C@@]43C)C1CCC2[C@]1(C)CCC(=O)O1 (stereo partly drawn)	-	?	?	?	56µM	-
Cc1ccc(CN(C)C(=O)COC(=O)CSc2cc(C)c3ccccc3n2)cc1	-	-	-	-[12.7 µM]	-	-
CCOC(=O)c1cc2c(ccn2C)n1CC(=O)N(CC)CC	-	-	-	.	?	-
Cc1sc2ncnc(N3CCCC(C)C3)c2c1C (stereo not drawn)	-	-	-	56.2µM	-	-
COc1ccc(-c2noc(CNC(=O)c3cc(OC)c(OC)c(OC)c3)n2)cc1	.	-	-	-	-	-
O=C(CC1CC2CCC1C2)Nc1nc(-c2ccccn2)cs1 (stereo not drawn)	?	-	-	20µM	44.7µM	-
O=C(O)c1ccc(-c2ccccc2Cl)o1	-	-	-	?	-	141µM!
O=[N+]([O-])c1ccc(Sc2n[nH]c(-c3ccncc3)n2)nc1	-	-	-	45µM	-	-
Cc1noc(C)c1C(=O)Nc1cc(S(=O)(=O)N2CCCCC2)ccc1N(C)C	-	-	-	40µM	-	-
O=S(=O)(NC(=S)NC1CCCCC1)c1cccs1	?	-	-	20µM	-	?
O=C(CCCn1c(=O)oc2ccccc21)N1CCc2ccccc2C1	-	-	-	-	-	-
O=C(O)Cc1ccc(C(=O)c2ccccc2F)s1	-	-	-	45µM	-	-
COc1ccc(-c2csc(/C(C#N)=C\c3cccc([N+](=O)[O-])c3)n2)cc1	.	.	.	-	-	.
Cc1cccc(N2CCN(C(=O)c3ccccc3SCC(=O)N3CCCC3)CC2)c1C	-	-	-	-[2.33 µM]	-	-
Cc1noc(C)c1-c1ccc2ncnc(NC3CC3)c2c1	.	.	.	.	.	-
